Structures are written as SMILES. Several values for one entry are separate records, joined by “and”; a condition that tells them apart may be missing. Equal entries are not always repeated. Inconclusive results are not listed. The source holds several records for some structures; these can differ, active in one and inactive in another. Activity calls are given as the source filed them. Unless noted, calls come from the whole dose curve; as a rule, active = well fitted curve in the direction sought with a large enough effect; inconclusive = small, poorly fitted or top-dose-only effect, or another doubt; inactive = no such curve, though single readings can be large; an effect the other way counts as inactive or inconclusive.

The values that follow come from PubChem BioAssay (NCATS).

The target in test [1] is Peroxisome proliferator-activated receptor gamma (Homo sapiens) (UniProt P37231). As to the kind of experiment: qHTS assay for small molecule agonists of peroxisome proliferator-activated receptor gamma signaling (AID 588536; active = well fitted curve in the direction sought with a large enough effect in the signal ratio, with a control signal flat, not every such curve was filed as active; the % refers to the signal ratio;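 note: 0% = DMSO basal wells and 100% = rosiglitazone at 2 µM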). In outline:
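Cells were plated and held 6–6.5 h at 37 C, then compounds were added as a titration series. After a further 16 h, CCF4 dye was loaded for 2 h at room temperature and emission at 460/530 nm recorded.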
For orientation: Quantitative high-throughput screening tests each substance at several concentrations.

Test [2] shares this target. As to the kind of experiment: qHTS assay for small molecule antagonists of peroxisome proliferator-activated receptor gamma signaling (AID 588537; active = well fitted inhibition curve with a large enough effect in the signal ratio, with a control signal flat, not every such curve was filed as active; the % refers to the signal ratio;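 note: reporter cells co-stimulated with 50 nM rosiglitazone agonist during compound treatment; % of control where 0% means no effect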). In outline:
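Read-out: CCF4 fluorescence (ex 405, em 460/530 nm) after 2 h at RT. Cells were HEK293 carrying a UAS-bla reporter and treated 16 h at 37 C with compound plus rosiglitazone (50 nM final). Normalized to rosiglitazone and DMSO.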

Test [3] in a line: qHTS assay for small molecule agonists of retinoid X receptor alpha signaling (AID 588544; calls by dose curve). Conditions: HEK293T RXRa-UAS-bla, beta-lactamase reporter, 18 h; 530 nm emission.
Test [4] has as its target Retinoic acid receptor RXR-alpha (Homo sapiens) (UniProt P19793). Described as above.
The target in test [5] is Thyroid hormone receptor beta (Homo sapiens) (UniProt P10828). The test is described as follows: qHTS assay for small molecule agonists of thyroid hormone receptor beta signaling (AID 588545; calls by dose curve). The essentials: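 Agonist-mode beta-lactamase reporter assay, HEK 293 cells, 2% charcoal/dextran FBS; cells plated 4 hrs, compound 18 hrs at 37 C, CCF4 2 hrs RT. Normalized to 10 nM T3 (100%) and DMSO (0%); Hill fit gives EC50, efficacy.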

Test [6] in a line: qHTS assay for small molecule antagonists of retinoid X receptor alpha signaling (AID 588546; active = well fitted inhibition curve with a large enough effect in the signal ratio, with a control signal flat, not every such curve was filed as active; the % refers to the signal ratio;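 note: cells stimulated with 9-cis-retinoic acid as agonist; % is set by controls: 0 for no effect and ±100 for the full control effect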). Conditions: HEK293T RXRa-UAS-bla, beta-lactamase ratio, antagonist mode; measured here: W530 green channel, cytotoxicity proxy. In outline: (§1)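 Beta-lactamase reporter inhibition, read as CCF4 fluorescence ratio (ex 405, em 460/530 nm) after 2 h at RT. HEK293T UAS-bla cells, 2500/well, were stimulated with 9-cis-RA at 500 or 100 nM final alongside test compound for 18 h at 37 C.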

For test [7], the target named is Retinoic acid receptor RXR-alpha (Homo sapiens) (UniProt P19793). The description is as above. Conditions: HEK293T RXRa-UAS-bla, beta-lactamase ratio, antagonist mode. In outline:
as §1

Test [8] concerns the target Thyroid hormone receptor beta (Homo sapiens) (UniProt P10828). The test is described as follows: qHTS assay for small molecule antagonists of thyroid hormone receptor beta signaling (AID 588547; active = well fitted inhibition curve with a large enough effect in the signal ratio, with a control signal flat, not every such curve was filed as active; the % refers to the signal ratio;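 note: cells stimulated with 0.4 nM T3 agonist during compound exposure; series mostly up to about 77 µM; % is set by controls: 0 for no effect and ±100 for the full control effect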). The settings on record: TR-UAS-bla HEK293, beta-lactamase ratio, antagonist mode, 18 h. The essentials: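 TR-UAS-bla GripTite HEK293 cells in 2% charcoal/dextran FBS medium; compounds 0.59 nM to 92 uM with T3 at 0.4nM final, 18 h at 37 C. Beta-lactamase read by CCF4 fluorescence (460/530 nm); Hill fits gave IC50 and efficacy.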

Test [9] addresses Luciferin 4-monooxygenase (Photinus pyralis) (UniProt P08659). As to the kind of experiment: Biochemical firefly luciferase enzyme assay for NPC (AID 624030).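 Note: purified P. pyralis luciferase at 10 nM with luciferin and ATP substrate; series mostly up to about 59 µM; 0% = DMSO and -100% = full luciferase inhibition by PTC124 control; nearly all actives have a fitted effect of over 70% in size.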 The essentials:
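Purified P. pyralis luciferase at 10 nM in 50 mM Tris Acetate (final), luminescence read within 5 minutes of enzyme addition to compounds. Activity normalised to PTC124 versus DMSO; concentration-response curves classed by r2, magnitude and activity.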

A short description of test [10]: S16 Schwann cell viability assay (CellTiter-Glo assay) (AID 624031).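 Note: cellular ATP luminescence as a viability measure; series mostly up to about 58 µM; plate controls were DMSO-treated cells for no effect and cell-free wells for full effect; nearly all actives have a fitted effect of over 70% in size.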 The essentials:
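This viability control uses native rat S16 Schwann cells grown in DMEM plus 10% FBS. After a 24 h compound treatment at 37 °C, CellTiter-Glo luminescence reports ATP content, scaled against DMSO-treated and cell-free wells.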
(In general: In ATP-based viability assays light output follows the ATP content of the culture.)

For test [11], the target named is Voltage-gated inwardly rectifying potassium channel KCNH2 (Homo sapiens) (UniProt Q12809). As to the kind of experiment: qHTS Assay for Small Molecule Inhibitors of the Human hERG Channel Activity (AID 588834).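 Note: lower thallium flux fluorescence means stronger hERG block; nearly all actives have a fitted effect of over 50% in size.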 Note: potency is the fitted concentration of half-maximal effect. The essentials: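 Cells were infected with hERG-BacMam virus for 4 hrs at room temperature, grown overnight, then seeded at 2000/well. After dye loading and roughly 10 min compound treatment, thallium influx was triggered and fluorescence recorded.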

A short description of test [12]: S16 Schwann cell PMP22 intronic element firefly luciferase assay (AID 624032).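 Note: series mostly up to about 58 µM; plate controls were DMSO for no effect and PTC124 positive control mean for full effect; nearly all actives have a fitted effect of over 30% in size.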 In outline: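 Rat S16 Schwann cells stably carrying firefly luciferase driven by a PMP22 intronic element, in 10% FBS, treated 24 h at 37 C. ONE-Glo luminescence normalized to PTC124 control and DMSO (0%); curves classed by r2, magnitude and activity.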
A short description of test [13]: S16 Schwann cell PMP22 intronic element beta-lactamase assay (AID 624044; calls by dose curve;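 note: 0% = DMSO and -100% = potassium clavulanate positive control; nearly all actives have a fitted effect of over 15% in size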). In outline:
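Beta-lactamase reporter under a PMP22 intronic regulatory element in stable S16 rat Schwann cells; 24 h compound exposure. 460 nm blue signal normalized between DMSO (0%) and potassium clavulanate, with 535 nm FRET tracking viability; curves classed by r2 and response.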

Test [14] deals with Glutaminase kidney isoform, mitochondrial (Homo sapiens) (UniProt O94925). As to the kind of experiment: qHTS for Inhibitors of Glutaminase (GLS): LOPAC Validation (AID 624146).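 Note: glutamate product detected by oxidase and peroxidase coupled Amplex red fluorescence gain; series mostly up to about 46 µM; % is set by controls: 0 for no effect and ±100 for the full control effect; nearly all actives have a fitted effect of over 60% in size.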 In outline:
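hKGA in 45 mM KH2PO4 pH 8.2, 0.02% Tween-20 with pin-transferred compounds; 1 mM L-glutamine (stock) plus glutamate oxidase/HRP/Amplex Red coupling added. Fluorescence read initially and after 30 min at RT.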

Test [15] has as its target Glucagon-like peptide 1 receptor (Homo sapiens) (UniProt P43220). The test is described as follows: qHTS of GLP-1 Receptor Agonists: LOPAC Validation (AID 624148).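 Note: 0% is about no effect; higher luminescence signal means agonism.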 In outline: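 HEK293 cells stably co-expressing GLP-1R and a cAMP-responsive luciferase reporter, plated 12 hours before compound, then incubated 4-6 hr at 37 deg C. Luminescence read 12 min after detection reagent.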

Test [16] in a line: HTS Assay for Allosteric Antagonists of the Human D2 Dopamine Receptor: Hit Validation in HTRF (AID 624455). Note: % is set by controls: 0 for no effect and ±100 for the full control effect. In outline: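 HTRF read-out; cells stably expressing D1 receptor; hits scored for inhibition of D1-mediated response. Primary screen: calcium flux, force-coupled inducible Hek293 Trex D2 line, antagonism vs EC80 dopamine.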
A general note: In TR-FRET formats the signal depends on donor and acceptor labels being close together.

Test [17] can be described thus: qHTS of Trypanosoma Brucei Inhibitors: LOPAC Validation (AID 624147). Note: 0% is about no effect. The essentials: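 Screened from lowest to highest concentration, compounds were pinned into TbPYK/substrate mixtures, and ADP (130 uM final) was added. Plates sat at room temperature for 45 min prior to Kinase-Glo Plus detection by luminescence.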
A short description of test [18]: qHTS of Nrf2 Activators: LOPAC Validation (AID 624149). Note: 0% is about no effect. In outline: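 AREc32_Fluc cells, 1000/well, OPTI-MEM + 5% FBS, o/n 37 deg C 5% CO2; compound pin-transfer, 24 hr 37 deg C; Steady-Glo 30 min RT, luminescence read.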

Sequence of Glutaminase kidney isoform, mitochondrial (Homo sapiens) (O94925 whole entry, looked up, canonical isoform): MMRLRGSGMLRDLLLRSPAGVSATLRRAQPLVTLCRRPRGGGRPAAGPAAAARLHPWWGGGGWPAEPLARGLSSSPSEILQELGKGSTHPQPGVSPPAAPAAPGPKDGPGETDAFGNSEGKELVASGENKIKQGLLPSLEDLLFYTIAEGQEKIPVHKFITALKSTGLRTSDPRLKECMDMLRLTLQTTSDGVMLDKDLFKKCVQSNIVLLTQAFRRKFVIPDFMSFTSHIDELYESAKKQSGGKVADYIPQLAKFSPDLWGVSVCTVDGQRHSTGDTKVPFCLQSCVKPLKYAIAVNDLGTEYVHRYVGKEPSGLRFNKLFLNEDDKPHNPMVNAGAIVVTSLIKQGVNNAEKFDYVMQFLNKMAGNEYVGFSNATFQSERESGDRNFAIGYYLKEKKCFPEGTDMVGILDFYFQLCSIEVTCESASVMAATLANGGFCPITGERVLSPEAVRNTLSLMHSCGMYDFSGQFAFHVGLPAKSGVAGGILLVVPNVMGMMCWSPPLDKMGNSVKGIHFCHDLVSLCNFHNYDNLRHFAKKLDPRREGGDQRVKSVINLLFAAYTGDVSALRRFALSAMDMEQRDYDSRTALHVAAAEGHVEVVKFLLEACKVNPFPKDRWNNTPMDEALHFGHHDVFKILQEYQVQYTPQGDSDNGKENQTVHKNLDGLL
Sequence of Glucagon-like peptide 1 receptor (Homo sapiens) (P43220 whole entry, looked up): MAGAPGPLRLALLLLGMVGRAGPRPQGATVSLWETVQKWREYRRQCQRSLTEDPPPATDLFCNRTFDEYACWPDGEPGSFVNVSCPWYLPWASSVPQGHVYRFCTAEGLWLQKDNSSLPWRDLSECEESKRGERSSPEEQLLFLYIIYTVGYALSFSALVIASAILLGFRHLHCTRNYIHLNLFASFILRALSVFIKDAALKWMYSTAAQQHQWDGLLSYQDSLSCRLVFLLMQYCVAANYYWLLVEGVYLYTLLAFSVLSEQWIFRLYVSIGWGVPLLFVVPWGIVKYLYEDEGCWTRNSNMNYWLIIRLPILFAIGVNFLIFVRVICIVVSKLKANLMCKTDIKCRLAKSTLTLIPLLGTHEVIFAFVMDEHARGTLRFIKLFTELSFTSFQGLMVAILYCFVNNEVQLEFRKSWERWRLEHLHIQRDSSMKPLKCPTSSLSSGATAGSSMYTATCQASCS
Sequence of Voltage-gated inwardly rectifying potassium channel KCNH2 (Homo sapiens) (Q12809 whole entry, looked up): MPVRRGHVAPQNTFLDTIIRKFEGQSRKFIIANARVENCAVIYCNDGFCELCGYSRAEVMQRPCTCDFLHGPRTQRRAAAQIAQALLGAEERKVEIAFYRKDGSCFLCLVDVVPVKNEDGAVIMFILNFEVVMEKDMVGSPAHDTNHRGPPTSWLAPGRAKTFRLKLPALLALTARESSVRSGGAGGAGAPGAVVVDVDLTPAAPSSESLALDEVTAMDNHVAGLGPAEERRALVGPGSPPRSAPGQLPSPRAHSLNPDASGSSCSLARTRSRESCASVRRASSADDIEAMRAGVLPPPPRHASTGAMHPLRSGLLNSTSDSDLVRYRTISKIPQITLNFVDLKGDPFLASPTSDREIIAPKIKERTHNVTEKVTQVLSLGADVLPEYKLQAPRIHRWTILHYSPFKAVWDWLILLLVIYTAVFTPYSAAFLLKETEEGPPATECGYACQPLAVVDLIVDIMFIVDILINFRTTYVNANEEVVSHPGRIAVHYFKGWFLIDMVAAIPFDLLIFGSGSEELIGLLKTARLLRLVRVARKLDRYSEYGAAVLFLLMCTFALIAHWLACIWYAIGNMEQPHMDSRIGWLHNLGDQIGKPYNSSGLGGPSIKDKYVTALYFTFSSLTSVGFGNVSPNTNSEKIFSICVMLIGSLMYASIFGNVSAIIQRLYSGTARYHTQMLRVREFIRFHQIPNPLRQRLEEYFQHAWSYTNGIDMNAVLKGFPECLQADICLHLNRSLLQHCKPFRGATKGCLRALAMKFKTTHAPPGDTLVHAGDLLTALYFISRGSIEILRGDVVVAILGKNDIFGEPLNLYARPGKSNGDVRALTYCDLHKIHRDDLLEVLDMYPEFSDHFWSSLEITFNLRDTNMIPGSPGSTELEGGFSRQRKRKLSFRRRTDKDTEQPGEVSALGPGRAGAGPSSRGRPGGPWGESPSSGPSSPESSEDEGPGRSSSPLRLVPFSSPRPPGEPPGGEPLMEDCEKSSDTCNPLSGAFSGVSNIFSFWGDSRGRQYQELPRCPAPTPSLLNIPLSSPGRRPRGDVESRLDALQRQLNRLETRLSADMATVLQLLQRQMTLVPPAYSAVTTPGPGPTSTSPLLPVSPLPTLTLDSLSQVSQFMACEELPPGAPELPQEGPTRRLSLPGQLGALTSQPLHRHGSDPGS
Sequence of Luciferin 4-monooxygenase (Photinus pyralis) (P08659 whole entry, looked up): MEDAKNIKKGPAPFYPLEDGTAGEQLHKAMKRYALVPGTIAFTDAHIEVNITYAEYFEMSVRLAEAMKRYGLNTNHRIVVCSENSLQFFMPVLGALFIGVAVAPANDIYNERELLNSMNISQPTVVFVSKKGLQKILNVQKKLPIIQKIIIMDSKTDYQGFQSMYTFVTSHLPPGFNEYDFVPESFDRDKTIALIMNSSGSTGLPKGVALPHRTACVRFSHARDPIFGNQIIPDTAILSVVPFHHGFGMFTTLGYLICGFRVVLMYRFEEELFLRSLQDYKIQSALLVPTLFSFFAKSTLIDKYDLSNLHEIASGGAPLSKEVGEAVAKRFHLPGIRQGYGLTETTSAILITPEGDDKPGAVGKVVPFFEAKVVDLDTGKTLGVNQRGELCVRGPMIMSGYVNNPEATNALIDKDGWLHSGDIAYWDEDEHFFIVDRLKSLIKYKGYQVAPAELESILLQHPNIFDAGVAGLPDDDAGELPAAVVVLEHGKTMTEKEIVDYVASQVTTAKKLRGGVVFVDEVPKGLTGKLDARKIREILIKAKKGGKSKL
Sequence of Thyroid hormone receptor beta (Homo sapiens) (P10828 whole entry, looked up): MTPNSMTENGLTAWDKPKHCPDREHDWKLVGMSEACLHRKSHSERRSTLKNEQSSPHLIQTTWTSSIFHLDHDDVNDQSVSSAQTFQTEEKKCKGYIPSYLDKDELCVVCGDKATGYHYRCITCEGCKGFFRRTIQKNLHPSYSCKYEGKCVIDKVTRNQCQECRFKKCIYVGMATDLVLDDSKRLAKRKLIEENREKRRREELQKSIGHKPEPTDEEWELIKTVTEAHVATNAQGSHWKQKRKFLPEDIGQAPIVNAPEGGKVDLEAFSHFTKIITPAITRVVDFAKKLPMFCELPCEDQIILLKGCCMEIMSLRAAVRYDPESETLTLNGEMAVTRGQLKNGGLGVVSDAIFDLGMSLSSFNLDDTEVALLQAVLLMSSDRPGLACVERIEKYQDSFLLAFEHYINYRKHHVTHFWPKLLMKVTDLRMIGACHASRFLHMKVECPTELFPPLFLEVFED
Sequence of Peroxisome proliferator-activated receptor gamma (Homo sapiens) (P37231 whole entry, looked up): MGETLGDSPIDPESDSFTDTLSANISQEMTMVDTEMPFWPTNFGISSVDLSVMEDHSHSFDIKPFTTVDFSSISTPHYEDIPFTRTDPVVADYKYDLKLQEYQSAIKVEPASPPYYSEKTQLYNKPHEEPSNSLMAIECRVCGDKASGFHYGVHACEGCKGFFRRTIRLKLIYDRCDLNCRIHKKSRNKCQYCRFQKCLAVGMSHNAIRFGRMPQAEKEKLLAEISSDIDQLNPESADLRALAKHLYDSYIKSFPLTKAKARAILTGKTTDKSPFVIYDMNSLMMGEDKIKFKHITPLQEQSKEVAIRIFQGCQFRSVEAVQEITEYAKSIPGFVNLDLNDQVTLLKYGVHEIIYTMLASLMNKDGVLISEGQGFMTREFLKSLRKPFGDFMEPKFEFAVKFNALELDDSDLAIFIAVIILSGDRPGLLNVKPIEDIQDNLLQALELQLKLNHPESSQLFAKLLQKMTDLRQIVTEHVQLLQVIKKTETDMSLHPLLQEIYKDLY
Sequence of Retinoic acid receptor RXR-alpha (Homo sapiens) (P19793 whole entry, looked up): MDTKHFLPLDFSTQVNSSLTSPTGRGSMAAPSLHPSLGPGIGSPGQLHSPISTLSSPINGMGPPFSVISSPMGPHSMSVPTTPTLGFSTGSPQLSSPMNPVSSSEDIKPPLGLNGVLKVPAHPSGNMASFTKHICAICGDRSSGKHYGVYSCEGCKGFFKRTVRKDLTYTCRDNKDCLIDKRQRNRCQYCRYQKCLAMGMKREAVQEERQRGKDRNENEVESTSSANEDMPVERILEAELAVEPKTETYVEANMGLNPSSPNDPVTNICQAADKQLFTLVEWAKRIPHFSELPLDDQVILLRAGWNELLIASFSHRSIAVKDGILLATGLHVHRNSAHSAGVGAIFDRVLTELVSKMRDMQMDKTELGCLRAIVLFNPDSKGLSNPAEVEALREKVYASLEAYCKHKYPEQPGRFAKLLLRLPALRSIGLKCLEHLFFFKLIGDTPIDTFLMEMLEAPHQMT

`NC(=Nc1ccccc1)Nc1ccccc1`: the result in test [1], in test [2] and in test [4] was inactive. For the same compound, the max response is 3.91% in test [3]; -5.44% and -1.29% in test [6]; -22.5% (inactive) and -7.28% (inactive) in [7]. In addition, the Potency result in test [5], in test [9] and in [10] was “inactive” throughout. In addition, the activity change % (negative = inhibition) in [8] was -0.182% (inactive).

With `NS(=O)(=O)c1cc2c(cc1Cl)NC(C1CC3C=CC1C3)NS2(=O)=O` (configuration not stated), the Potency entry in [11], in test [9], in test [10], in test [12], in test [13] and in [14] was “inactive” throughout. Besides, the Potency entry in test [16] is “inactive”. Further, in test [15], the result was inactive.

On to `O=C(O)CN(CCOCCOCCN(CC(=O)O)CC(=O)O)CC(=O)O`, for which the Potency result in test [11], in test [9], in test [10], in test [14] and in test [16] was “inactive” throughout. Moreover, the call in test [17], in [15] and in test [18] was inactive.

As to `Cc1nc2sccn2c(=O)c1CCN1CCC(=C(c2ccc(F)cc2)c2ccc(F)cc2)CC1`, the Potency in test [11] is 70.8 nM (active). Moreover, the Potency entry in [9], in [10], in [13], in test [14] and in test [16] was “inactive” each time. In addition, the call in test [15] was inactive.

Take `Cc1ccc(Cl)c(Nc2ccccc2C(=O)O)c1Cl`: the Potency result in [11], in test [9], in [10], in test [12], in test [14] and in [16] was “inactive” throughout. For the same compound, the outcome in test [17] and in test [15] was inactive.

In the case of `CC[N+](C)(C)c1cccc(O)c1`, the Potency result in test [11], in test [9], in [10], in test [12] and in [14] was “inactive” in each case. Also, the outcome in test [15] was inactive.

In the case of `NC(Cc1ccc(Cl)cc1)C(=O)O` (configuration not stated), the Potency entry in test [11], in test [9], in test [10], in test [12], in test [14] and in [16] was “inactive” each time. Moreover, the compound was classed as inactive in test [15].

Take `CCOC(=O)C1=C(C)NC(C)=C(C(=O)OC)C1c1cccc([N+](=O)[O-])c1` (configuration not stated): the Potency entry in [11], in [9], in test [10], in [13], in [14] and in [16] was “inactive” each time. The result in test [17], in test [15] and in test [18] was inactive.

In the case of `C[N+](C)(C)CCOC(=O)CCC(=O)OCC[N+](C)(C)C`, the Potency entry in test [11], in [9], in test [10], in test [14] and in test [16] was “inactive” in each case. Also, the call in [17], in [15] and in test [18] was inactive.

As to `CN1CCN(C2=Nc3ccccc3Oc3ccc(Cl)cc32)CC1`, in [11], the Potency is 11.2 µM (active) and 10 µM (active). Also, the Potency entry in [9], in [10], in test [14] and in test [16] was “inactive” each time. In addition, the result in test [17], in test [15] and in [18] was inactive.

With `C=CCc1ccccc1OCC(O)CNC(C)C` (configuration not stated), the Potency entry in test [11] is “inactive and 11.2 µM (active)”. Further, the Potency result in [9], in test [10], in [12], in test [14] and in [16] was “inactive” each time. Further, in test [15], the outcome was inactive.

In the case of `C[N+](C)(C)CCOC(N)=O`, the Potency entry in [11], in test [9], in [10], in test [12], in [14] and in [16] was “inactive” in each case. The call in test [15] and in test [18] was inactive.

For the compound `Cc1nc2ccccn2c(=O)c1CCN1CCC(C(=O)c2ccc(F)cc2)CC1`, the Potency in [11] is 1.12 µM (active) and 4.47 µM (active). In addition, the Potency entry in [9], in test [10], in [13], in test [14] and in test [16] was “inactive” in each case. Also, the compound was classed as inactive in test [15] and in test [18].
